# Pf Dd2 growth: blocks in vitro growth of P. falciparum Dd2; 120,000 tested, 4.3% active; P. falciparum Dd2 growth, SYBR Green, 72 h; Potency, µM (top dose mostly 28.9 µM), for the others: at the highest dose activity, negative = inhibition, most hits filed as inhibitors; active = well fitted inhibition curve with a large enough effect;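 note: plate controls were DMSO vehicle for no effect and reference drug for full effect; nearly all actives have a fitted effect of over 65% in size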
#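 Infected erythrocytes (Dd2, 0.3% parasitemia, 2.5% hematocrit final) are added to compound in RPMI-1640/Albumax II medium, grown 72 h at 37C in low oxygen, then lysed with saponin/Triton-X containing SYBR Green and read by fluorescence.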
# * = called active by the depositor; i = inactive; [ ] = remark or other dose. The sample as a whole holds a higher share of hits than the screen did. Potency is the fitted concentration of half-maximal effect.
SMILES,Pf Dd2 growth
Cc1ccc(CNC(=O)c2oc3ccc(S(=O)(=O)N4CCCC(C)C4)cc3c2C)cc1 (stereo not drawn),10µM*
O=C(C1CC1)N1CCC(O)(c2csc(CN3CCc4ccccc4C3)n2)CC1,-26.8%[44.1 µM]
CC1=C[C@@H](CNC(=O)Cn2cnnn2)[C@H](C(C)C)C[C@H]1Cc1nc2ccc(C)cc2[nH]1,i
CCC(=O)N1CCc2cc(Br)cc(S(=O)(=O)CCC(=O)Nc3ccc(CC)cc3)c21,-4.9%
O=C(NCc1cccnc1)C1=NOC2CN(C(=O)Nc3cccnc3)CC12 (stereo not drawn),12.8%
O=C(c1cccc(F)c1)N1CCCC(Nc2ccc(F)cc2)C1 (stereo not drawn),-5.1%
O=C1N(Cc2ccccc2)c2ccccc2C12CCN(Cc1cncs1)C2 (stereo not drawn),-11.2%
CCOc1ccccc1CNC(=O)CC1CCOCC1,52.7%
CCOc1ccccc1CNC(=O)[C@@H]1CN(S(C)(=O)=O)C[C@H]1c1ccncc1,2.1%
COc1ccccc1NC(=O)Cn1nc2c(cc1=O)CCCC2,-11.8%
Cc1ccc(C)c(N2CCN(C(=O)C3CCN(S(=O)(=O)c4ccc5[nH]c(=O)oc5c4)CC3)CC2)c1,5.62µM*
CCN1C(=O)CCC2(C(=O)NCc3cccc(F)c3)CCCC=C12 (stereo not drawn),-5.7%
COc1ccc(C(=O)N2CCC(n3cc(-c4nc(-c5ccccc5)no4)nn3)CC2)cc1,1.26µM*
CCOC(=O)c1cc(-c2ccc(OC)cc2)nn1Cc1ccccc1,-1.0%
CSc1ccc(-c2ccccc2C=O)cc1,5.7%[44.1 µM]
COc1ccccc1CNC(=O)[C@@H](C)C1CC[C@@]2(C)CC[C@H](NC(=O)C3CCCCC3)[C@@H](C)[C@@H]2[C@H]1O (stereo partly drawn),-9.8%
COCCN(CCOC)C(=O)[C@@H](C)C1CC[C@@]2(C)CC[C@H](NC(=O)COC)[C@@H](C)[C@@H]2[C@H]1O (stereo partly drawn),-9.1%
O=C(NCC1CCOCC1)Nc1cc(F)cc(F)c1,-24.1%
O=C(COc1ccccc1Cl)c1ccc2c(c1)N(CC(=O)N1CCCC1)C(=O)CO2,i
CCCc1cnc2c(c1SCC(=O)Nc1cccc(C)c1C)c(=O)n(C)c(=O)n2C,0.7%
O=S(=O)(Nc1nc2n(n1)C(c1ccc(F)cc1)C=C(c1ccc(Cl)cc1)N2)c1ccccc1 (stereo not drawn),11.3%
CCOc1ccc(S(=O)(=O)c2c(C(=O)c3ccc(C)c(C)c3)cnc3ccccc23)cc1,7.94µM*
O=C(c1ccno1)N1C[C@@H]2OCC(=O)N(Cc3ccc(F)cc3)[C@@H]2C1,-15.9%[44.1 µM]
CNC(=O)CCn1ncc2cc(OCc3ccccc3-c3c(Cl)cccc3OC)ccc21,3.98µM*
COc1ccccc1N1CCN(C(CNC(=O)C(=O)NCCN(C)C)c2cccnc2)CC1 (stereo not drawn),-5.7%
SMILES,Pf Dd2 growth
CCN(CC)S(=O)(=O)c1ccc2oc(C(=O)NCc3ccccc3OC)c(C)c2c1,7.94µM*
CC(C)NC(=O)N1CCCCCNC(=O)CC1c1ccccc1 (stereo not drawn),-20.0%
CCc1ccc(NC(=O)CN(c2ccc(C)cc2)S(=O)(=O)c2c(C)nn(C)c2C)cc1,-12.6%
Cc1nn(CCC#N)c(C)c1[C@@H]1C=C[C@@H](NC(=O)Nc2ccccc2)C1,-15.7%[44.1 µM]
O=C(c1ccc(Cl)cc1)N1CC2(CCN(Cc3cccnc3)CC2)Cc2ccccc21,-26.5%
Cc1ccccc1S(=O)(=O)NCCc1noc(-c2cccnc2)n1,-0.7%
O=C(NCCCn1cccn1)c1cccnc1N1CC2CC(C1)[C@H]1CCCC(=O)N1C2 (stereo partly drawn),-17.7%
O=C(Nc1ccc(F)c(Cl)c1)N1CCC(Oc2ncccc2C(=O)N2CCOCC2)C1 (stereo not drawn),58.9%
COC1CCC12CCN(C(=O)c1ccnn1C)CC2 (stereo not drawn),19.6%
CCN(CC)C(=O)c1csc(N2CCN(c3cccc(Cl)c3)CC2)n1,i
Cc1ccc(C2(O)CCN(CC(c3ccccc3)c3ccccc3)CC2)nc1,2.82µM*
CC(c1cccs1)N(C)Cc1ccccc1 (stereo not drawn),-3.3%[76.6 µM]
Cc1nc(N(C)C)ncc1C(=O)N1CCN(c2ccccc2C#N)CC1,-11.2%
O=C(NCCc1ccncc1)c1ccc(OC2CCN(C(=O)C3CC3)CC2)cc1,-23.3%
CCOC(=O)C[C@@H]1C[C@@H](C(C)C)[C@H](CNC(=O)c2ccc(F)cc2)C=C1C,11.2µM*
N[C@H]1CN(S(=O)(=O)c2ccc(OC(F)F)cc2)C[C@@H]1C1CC1,5.62µM*
CC(C)c1ccc(NC(=O)N2CCN(C)C3(CCC(=O)N(C)CC3)C2)cc1 (stereo not drawn),-5.8%
COc1ccc(CNC(=O)C2CCCN(S(=O)(=O)c3cccc4nsnc34)C2)cc1 (stereo not drawn),-19.4%
CC(NC(=O)c1cccc(Nc2nc3ccccc3n3nnnc23)c1)c1ccccc1 (stereo not drawn),5.4%
CN(Cc1ccccc1)C(=O)C(=O)Nc1ccc2nc3n(c(=O)c2c1)CCCCC3,i
COc1ccc(NC(=O)c2nc(S(C)(=O)=O)ncc2N(Cc2ccc(C)cc2)Cc2ccco2)cc1Cl,10µM*
CCOc1ccc(NC(=O)Cn2cc(C(=O)c3ccc(C)c(C)c3)c(=O)c3cc(OC)c(OC)cc32)cc1,11.7%
COc1ccc(-n2nc(C(=O)N3CCCCC3C)c3c4ccccc4n(C)c3c2=O)cc1Cl (stereo not drawn),22.6%
O=C(Cn1nc2c(cc1=O)CCCC2)NCC1CCC(C(=O)O)CC1 (stereo not drawn),-2.5%
CNC(=O)c1cc(-c2ccccc2OC)cc2c1OCCN2Cc1cccnc1,-5.3%[44.1 µM]
SMILES,Pf Dd2 growth
CC(C)c1noc(-c2cn(C3CCN(C(=O)c4ccc(C(C)(C)C)cc4)C3)nn2)n1 (stereo not drawn),237.2%
COc1ccc(F)cc1CN1CCc2[nH]cnc2C1c1cccc(C#N)c1 (stereo not drawn),5.62µM*
O=C(Cn1nc2c(cc1=O)CCCC2)NCc1nnc2ccccn12,-23.8%
Cn1cc(CC(=O)N2CCCc3ncc(C(=O)Nc4cccc(Cl)c4)cc32)c2ccccc21,4.47µM*
Cc1ccc(-c2nc(C(=O)NCc3ccc4c(c3)OCO4)no2)cc1,i
O=C(N[C@@H]1CN(C(=O)Nc2ccccc2)CCC[C@H]1O)c1ccc(OCc2ccccc2)cc1,-16.0%
Cc1ccc(NC(=O)[C@H]2CCC[C@H]2NC(=O)c2cnc(C)cn2)cc1,-22.6%
Fc1cccc(-c2nnn3c2nc(NC2CCCCC2)c2ccccc23)c1,8.91µM*
COC[C@@H]1CN(C(=O)c2ccc(OC)nc2OC)C[C@H]1c1ccncc1,-10.0%
CCc1ccc(-n2c(=O)c3c4c(sc3n(CC(=O)c3ccc(Cl)cc3)c2=O)CCC4)cc1,-19.5%
COC(=O)c1ccc2nc(C[C@@H]3C[C@@H](C(C)C)[C@H](CNCc4ccc(OC)cc4O)C=C3C)[nH]c2c1,-6.6%
COc1ccc(-n2cc(CN3CCCC(CO)C3)c(-c3cccc(F)c3)n2)cc1 (stereo not drawn),12.6µM*
COc1ccc(N2CCN(C(CNC(=O)C(=O)NCc3cccnc3)c3cccnc3)CC2)cc1 (stereo not drawn),-15.5%[0.594 µM]
CN(CC1CCOC1)C(=O)c1cccc(Cl)c1 (stereo not drawn),i[5.79 µM]
COc1ccccc1N1CCN(C(=O)CCc2conc2-c2ccc(C)cc2)CC1,-11.6%
Cc1ccsc1C(=O)N1CCCC(c2noc(COc3ccccc3F)n2)C1 (stereo not drawn),9.0%
Cc1ccc(N2CCN(C(=O)c3ccc4c(c3)N(C)C3CCCCN3C4=O)CC2)cc1 (stereo not drawn),3.3%
C/C(=C\c1ccccc1)CN1CCCCC12Cc1ccccc1CNC2=O (stereo not drawn),-14.8%
COCCN1CCC(N2CCN(S(=O)(=O)c3cc(F)ccc3C)CC2)C1=O (stereo not drawn),-9.7%
